From PubChem BioAssay (NCI)
This is part of a sample that, as a whole, favours compounds with a hit. Of some 83,000 tested, about 20% had one in any assay.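 Assay: single dose, 48 h. Readout: percent growth (0 = no net growth; negative = cell death). Active: <10.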 Calls of active or inactive are those of the source.

Experiments:
Experiment in all cases: NCI-60 one-dose screen, 48 h (100 = growth as untreated, 0 = no growth, -100 = all killed)
Conditions in all cases: 10 µM unless noted
[1] = system: T-47D breast
[2] = system: BT-549 breast
[3] = system: MDA-MB-435 melanoma
[4] = system: SW-620 colon
[5] = system: MCF7 breast
[6] = system: HCT-116 colon
[7] = system: HCC-2998 colon
[8] = system: KM12 colon

Measured: growth

Cc1ccc(N(CC2=NCCN2)c2cccc(O)c2)cc1
inactive: [1] 98.5% | [2] 89.7% | [3] 100% | [4] 102% | [5] 93.9% | [6] 101% | [7] 103% | [8] 104%

O=C(CSc1nnc(-c2ccccc2)o1)Nc1ccc(C(=O)/C=C/c2ccccc2)cc1
inactive: [1] 79.4% | [2] 74.5% | [3] 55.5% | [4] 39.4% | [7] 46.5% | [8] 30.2%
active: [5] 7.77% | [6] -2.15%

CN(C)c1ncc(C#Cc2c(F)cccc2F)c2ccccc12
inactive: [1] 36% | [2] 95.7% | [3] 105% | [4] 97.7% | [5] 28.5% | [6] 80.1% | [7] 97.6% | [8] 98%

O=C(Nc1ccc(-n2ccc3c(NC(=O)c4ccccc4)ncnc32)cc1)c1ccc(Cl)c(C(F)(F)F)c1
active: [4] -3.54% | [6] -32%
inactive: [1] 30.4% | [2] 55.1% | [3] 18.2% | [5] 12.5% | [7] 48.2% | [8] 11.1%

C=C1C(=O)O[C@H]2[C@H]1CC/C(C(=O)NCCOCCOCC(=O)Nc1ccc(OC)c(C(N)=O)c1O)=C\CC[C@@]1(C)O[C@@H]21
inactive: [1] 70.6% | [2] 86.2% | [3] 104% | [4] 80.1% | [5] 83.6% | [6] 81.2% | [7] 104% | [8] 101%

c1ccc(OCC[P+](c2ccccc2)(c2ccccc2)c2ccccc2)cc1
inactive: [2] 19.6% | [4] 18.3% | [5] 20% | [6] 15.6% | [8] 14.9%
active: [1] 6.07% | [3] 4.66% | [7] 5.3%

Cc1ccc(=O)n(-c2ccc(Br)cc2F)c1
inactive: [1] 93.7% | [2] 94.5% | [3] 100% | [4] 103% | [5] 92.6% | [6] 105% | [7] 106% | [8] 103%

c1coc(CSc2ncnc3nc[nH]c23)c1
inactive: [1] 93.6% | [2] 120% | [3] 116% | [4] 97.9% | [5] 89.9% | [6] 97.7% | [7] 107% | [8] 102%

Nc1ncnc2c1c(-c1ccc(Oc3ccccc3)cc1)nn2C[C@H]1SSC[C@@H]1O
inactive: [2] 78.1% | [4] 51.1% | [5] 14.5% | [6] 13% | [7] 72.1% | [8] 32.6%
active: [1] -20.3% | [3] -92.9%

O=C(Nc1cccc(-n2ccc3c(NC(=O)c4ccccc4)nccc32)c1)Nc1cc(C(F)(F)F)cc(C(F)(F)F)c1
active: [2] 2.85% | [3] -34.1% | [6] -15.8% | [8] -15.2%
inactive: [1] 55% | [4] 21.2% | [5] 13.6% | [7] 13.2%

CC1(C)CC(=O)C2=C(C1)OC1=C(C(=O)CC(C)(C)C1)C2c1ccc(OCc2cn(-c3ccc(F)cc3F)nn2)cc1
inactive: [1] 98.5% | [2] 110% | [3] 92.4% | [4] 118% | [5] 87.2% | [6] 91.9% | [7] 122% | [8] 90.2%

COc1ccc(SC2c3ccc(O)cc3Oc3nc(N)c(C#N)c(N)c32)cc1 (stereo unspecified)
inactive: [1] 85.4% | [2] 30.7% | [3] 87% | [4] 105% | [5] 90.7% | [6] 94.9% | [7] 92.7% | [8] 65.5%

O=C(/C=C/c1ccco1)c1cccc(Nc2nc(Nc3ccccc3)nc(Nc3ccccc3)n2)c1
inactive: [1] 48.6% | [2] 116% | [3] 102% | [4] 88% | [5] 28.3% | [6] 40.4% | [7] 68.5% | [8] 83.7%

Nc1ccc(S(=O)(=O)Nc2ccnn2-c2ccccc2)cc1
inactive: [1] 104% | [2] 116% | [3] 97% | [4] 101% | [5] 101% | [6] 109% | [7] 98.8% | [8] 105%

O=C(NCCNc1nccc(-c2c(-c3cccc(O)c3)nc3sccn23)n1)Nc1cc(C(F)(F)F)cc(C(F)(F)F)c1
inactive: [1] 72% | [2] 87.6% | [4] 73.5% | [5] 67.5% | [6] 66.3% | [7] 65.5% | [8] 43.1%
active: [3] 9.9%

CCOc1ccc(-n2c(-c3cc(OC)c(OC)c(OC)c3)nnc2-c2ccc(OC)cc2N)cc1
inactive: [1] 43.4% | [2] 84% | [3] 81.3% | [4] 67.2% | [5] 40.6% | [6] 63.7% | [7] 82.4% | [8] 37.8%

COc1ccccc1S(=O)(=O)Nc1ccc2c3c(cc(-c4cnn(C5CC5)c4)nc13)C(=O)N2C
inactive: [1] 69.9% | [2] 90% | [3] 52.4% | [4] 68.5% | [5] 29.6% | [6] 60% | [7] 75.4% | [8] 56.3%

CCOC(=O)c1[nH]c(-c2ccc(Cl)cc2)cc1-c1cccnc1
inactive: [2] 29.4% | [4] 25.4% | [5] 22.2% | [7] 29.9% | [8] 19.8%
active: [1] 5.56% | [3] -38% | [6] 9.8%

S=C=NP1(N=C=S)=NP(N=C=S)(N=C=S)=NP(N=C=S)(N=C=S)=NP(N=C=S)(N=C=S)=N1 (stereo unspecified)
inactive: [1] 82.3% | [2] 80.4% | [3] 104% | [4] 108% | [5] 91% | [6] 98.8% | [7] 102% | [8] 102%

CCCCOc1nc2ccc(Cl)cc2cc1/C=C/C(=O)/C=C/c1ccc(OC)cc1
inactive: [1] 86.8% | [2] 93.6% | [4] 107% | [5] 30.7% | [7] 92.7% | [8] 84%
active: [3] 9.64% | [6] -25.4%

COc1ccc(-c2nnc(SCC(=O)Nc3ccc(C(=O)/C=C/c4ccc(OC)c(OC)c4)cc3)o2)cc1
inactive: [1] 75% | [2] 113% | [3] 94.2% | [4] 92.7% | [5] 51.6% | [6] 77.8% | [7] 102% | [8] 84.5%

CCCCOc1nc2ccc(Cl)cc2cc1/C=C/C(=O)/C=C/c1ccc(Cl)cc1
inactive: [1] 53.8% | [2] 36.3% | [4] 42.5% | [5] 23% | [7] 60.4% | [8] 51.6%
active: [3] 2.31% | [6] -29.1%

COc1ccc(-c2nn(-c3cccc(Cl)c3)cc2-c2cc(-c3ccc(Br)cc3)[nH]c(=O)c2C#N)cc1
inactive: [1] 70.8% | [2] 66.3% | [3] 94.4% | [4] 73.5% | [5] 65% | [6] 79.7% | [7] 98.4% | [8] 91.8%

O=C(Nc1ccc(-n2ccc3c(NC(=O)c4ccccc4)nccc32)cc1)c1cccc(C(F)(F)F)c1
inactive: [1] 58.3% | [2] 29% | [3] 11% | [4] 19.2% | [5] 24.3% | [6] 12.8% | [7] 44.2% | [8] 20.4%

Cc1[nH]c2ccc(F)cc2c1CCNC(=O)C1CCN(C(=O)c2ccc(-c3ccccc3)cc2)CC1
inactive: [2] 40.8% | [3] 56.8% | [4] 69.3% | [5] 16.5% | [6] 32.5% | [7] 57% | [8] 43.3%
active: [1] -32.2%

CC12CCC3C(CCC4CC(O)CCC43C)C1C/C(=C/O)C(=O)O2 (stereo unspecified)
inactive: [1] 106% | [2] 109% | [3] 111% | [4] 102% | [5] 102% | [6] 104% | [7] 103% | [8] 97.8%

C=C1C(=O)O[C@H]2[C@H]1CC/C(COC(=O)c1ccc(Br)cc1)=C\CC[C@@]1(C)O[C@@H]21
inactive: [7] 87.3% | [8] 56.2%
active: [1] -47% | [2] -8.16% | [3] -35.4% | [4] -47.5% | [5] -18.5% | [6] -84.3%

O=C(Nc1ccc(-n2ccc3c(NC(=O)c4ccccc4)nccc32)cc1)Nc1cccc(C(F)(F)F)c1
inactive: [1] 57.6% | [2] 74% | [3] 61.4% | [4] 63.4% | [5] 47.7% | [7] 67.8% | [8] 11.2%
active: [6] 4.34%

Cc1ccc(NC(=O)CN2CCOCC2)cc1Cl
inactive: [1] 88.7% | [2] 77% | [3] 100% | [4] 98.5% | [5] 91.8% | [6] 80.5% | [7] 96.8% | [8] 103%

CC(C)(C)OC(=O)N1CCN(CCn2cc(C(F)(F)F)c3c(Cl)ncnc32)CC1
inactive: [1] 90.3% | [2] 118% | [3] 47.1% | [4] 12% | [5] 87.4% | [6] 12.1% | [7] 86.1% | [8] 95.9%

COc1cc2c(cc1OC)-c1c(oc3c4c(ccc3c1=O)OC(C)(C)C=C4)CO2
inactive: [1] 39.2% | [2] 52.6% | [3] 61.2% | [4] 89.8% | [5] 48.8% | [6] 40.3% | [7] 81.5% | [8] 76.8%

CCc1c(C)c2cc(-n3c(-c4ccc(OC)cc4)csc3=N)c(O)c(C)c2oc1=O
active: [1] -0.0975% | [2] 5.21% | [3] 0.357% | [5] 9.39% | [6] 8.8%
inactive: [4] 22.9% | [7] 36.2% | [8] 12.7%
